From PubChem BioAssay AID720706 (Broad Institute, 2013)
The whole screen tested about 350,000 compounds, of which about 5,500 (1.6%) were called active.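 The calls were made as follows: active = significant combined selectivity score with lowered wild-type GFP, culture density cut under 30%, mutant RFP and density less affected; inactive = any of these conditions unmet.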 Only a selection was taken, and actives are over-represented in it overall.

Assay: reduced GFP signal of wild-type E. coli, primary screen, bacterial rRNA inhibitor project, GFP/RFP fluorescence, OD600, single point (AID 720706)
Conditions: E. coli WT GFP vs humanized-ribosome RFP mutants, 24 h; GFP signal change (wild-type ribosome): stronger effect = lower value, DMSO median 0, no signal -100; OD600 change: measured here: OD600 growth, DMSO median 0, no signal -100; RFP signal change: measured here: RFP humanized mutant strains, DMSO median 0, no signal -100, concentration not given here

SMILES | GFP signal change (wild-type ribosome) | OD600 change [%] | RFP signal change [%]
CSc1ccc(CN(C)CC(=O)NCc2ccc(F)cc2)cc1 | -30.9% (active) | -24.5 | -8.04
CC1(C(=O)Nc2ccc3c(c2)OCCO3)CSCC(=O)N1CCOc1ccccc1 (stereo unspecified) | -19.5% (active) | -13.7 | 6.62
O=c1oc2ccccc2c(NC2CCCCC2)c1NS(=O)(=O)c1ccc(Cl)cc1 | 11.9% (inactive) | 7.09 | -0.375
COc1cccc(CC(=O)N2CCN(C(=O)C(=O)c3cccc(C(F)(F)F)c3)CC2)c1 | -2.93% (inactive) | -8.1 | 7.12
CCC(=O)N1CC2(CN(Cc3cccnc3)C2)c2c(n(C)c3cc(OC)ccc23)[C@@H]1CO | 1.02% (inactive) | -2.19 | -2.12
CCOc1ccccc1Nc1ccc(C(=O)O)cc1[N+](=O)[O-] | 1.23% (inactive) | -10.5 | -0.853
C[C@@H]1CN([C@H](C)CO)C(=O)c2cc(NS(=O)(=O)c3ccccc3)ccc2O[C@H]1CN(C)S(=O)(=O)c1ccc(Cl)cc1 | -8.38% (inactive) | -11.5 | 2.44
CNC[C@H]1OCCCC[C@H](C)Oc2ccc(NC(=O)Nc3ccc(C(F)(F)F)cc3)cc2C(=O)N([C@H](C)CO)C[C@@H]1C | -45.6% (inactive) | -74.3 | -0.5
C[C@@H]1CN([C@@H](C)CO)S(=O)(=O)c2ccc(C#C[C@@H](C)O)cc2O[C@@H]1CN(C)CC1CC1 | 1.29% (inactive) | -4.39 | -1.26
COc1ccc2c3c([nH]c2c1)[C@@H](CO)N(Cc1ccc2c(c1)OCO2)CC31CN(C(=O)Nc2c(C)noc2C)C1 | 0.081% (inactive) | 0.39 | 1.36
O=C(NC1CCCCC1)N1CC2(C1)[C@H](c1ccccc1)[C@@H](CO)N2S(=O)(=O)Cc1ccccc1 | -0.158% (inactive) | -18.2 | 1.15
O=C1C(Sc2cccc(F)c2)=C[C@@]2(O)CC[C@@H](O)[C@]1(Sc1cccc(F)c1)[C@H]2O | -37% (active) | -28.5 | -4.19
Cc1[nH]c2ccccc2c1/C=C(/C#N)C(=O)NC(C)C | -4.98% (inactive) | 5.32 | -3.18
COc1ccc(-c2csc(Nc3cccc(C)n3)n2)cc1OC | -3.87% (inactive) | -21.5 | 23
C/C=C/c1ccc([C@H]2[C@@H](CO)N(C(=O)Cc3ccncc3)[C@@H]2CNC(C)=O)cc1 | 1.54% (inactive) | 6.92 | -0.347
COc1ccccc1C(=O)Nc1ccc2c(c1)C(=O)N(C)C[C@@H](OC)[C@@H](C)CN(CC1CC1)[C@@H](C)CO2 | -1.52% (inactive) | -3.13 | 0.12
COc1cc(C(=O)NCC(=O)N2CC=C(c3ccccc3)CC2)cc(OC)c1OC | -28.4% (active) | -22 | 0.011
COc1ccc(C2=CN(Cc3ccccc3)C(c3ccc(OC)cc3)CC2=O)cc1 (stereo unspecified) | -23.8% (inactive) | -12.9 | 3.14
CCCn1c(=S)[nH]c2ccc(C(F)(F)F)cc21 | -39% (active) | -18.3 | -4.67
Fc1cccc2ncnc(OCc3ccccc3)c12 | -30.9% (active) | -18 | -2.44
COc1ccc2c3c(n(C)c2c1)[C@@H](CO)N(Cc1ccccc1OC)CC31CN(CC2CCOCC2)C1 | 2.13% (inactive) | 1.76 | -0.161

SMILES | GFP signal change (wild-type ribosome) | OD600 change [%] | RFP signal change [%]
O=C(O)c1ccc(N/N=C/c2cn(-c3ccccc3)nc2-c2cccs2)cc1 | -27.8% (active) | -18.5 | -5.29
C[C@H](CO)N1C[C@H](C)[C@H](CN(C)C(=O)Nc2cccc3ccccc23)OCCCC[C@H](C)Oc2ccc(NC(=O)Nc3ccc4c(c3)OCO4)cc2C1=O | 2.1% (inactive) | 5.33 | -1.79
Cc1onc(-c2c(Cl)cccc2Cl)c1C(=O)NNC(=O)c1c(-c2c(Cl)cccc2Cl)noc1C | -35.2% (active) | -26.9 | 1.07
Cc1noc(C)c1NC(=O)N(C)C[C@@H]1Oc2ccc(NC(=O)CCN3CCOCC3)cc2CC(=O)N([C@H](C)CO)C[C@@H]1C | -0.675% (inactive) | 4.65 | -1.87
COc1ccc(CNC(=O)COC(=O)c2ccc(C)c(S(=O)(=O)N3CCOCC3)c2)cc1OC | -1.36% (inactive) | -0.45 | 4.29
COc1cccc(-c2cn(CC[C@H]3CC[C@H](NC(=O)CN(C)C)[C@H](CO)O3)nn2)c1 | -0.8% (inactive) | -2.58 | -0.651
COc1ccccc1CN1[C@H](CO)[C@H](c2ccccc2)C12CN(C(=O)c1ccccn1)C2 | -7.66% (inactive) | -1.5 | 11
C[C@@H]1CN([C@H](C)CO)C(=O)c2cccc(NC(=O)Nc3ccc4c(c3)OCO4)c2O[C@H]1CN(C)S(=O)(=O)c1ccccc1 | -2.91% (inactive) | -5.67 | -1.37
O=C(c1ccccc1)N1CC(=O)N2[C@@H](CO)[C@H](c3ccc(C#CCC4CCCC4)cc3)[C@@H]2C1 | -0.385% (inactive) | 4.12 | 15.8
O=C(NCC[C@H]1CC[C@H](NC(=O)C2CC2)[C@@H](CO)O1)c1cc(Cl)cc(Cl)c1 | -1.63% (inactive) | -6.47 | -0.371
CC(=O)Nc1ccc(NC(=O)C2CCCN(S(=O)(=O)c3ccc(Cl)cc3)C2)cc1 (stereo unspecified) | 6.79% (inactive) | 9.12 | -1.21
O=C(N[C@H]1CC[C@@H](CCNS(=O)(=O)Cc2ccccc2)O[C@H]1CO)c1ccccc1F | 1.77% (inactive) | 2.62 | 1.25
N#Cc1cccc(-c2ccc(C3[C@@H]4CNC[C@H]3N4)cc2)c1 (stereo partly specified) | -0.575% (inactive) | 6.2 | 2
O=C(Nc1nnc(Cc2ccccc2)s1)c1cnccn1 | 13.9% (inactive) | 13.3 | 1.31
COc1ccc(NC(=O)N(C)C[C@@H]2OCCCC[C@H](C)Oc3ccc(NS(=O)(=O)c4cn(C)cn4)cc3C(=O)N([C@@H](C)CO)C[C@@H]2C)cc1 | -1.73% (inactive) | -0.21 | 1.12
CCCNC(=O)N(C)C[C@H]1Oc2ncc(-c3ccc(C(=O)N(C)C)cc3)cc2C(=O)N([C@@H](C)CO)C[C@@H]1C | 6.11% (inactive) | 12.2 | -1.77
Cc1ccccc1-c1cc(C(=O)NCc2cccs2)n(CC2CC(c3cccnc3)=NO2)n1 (stereo unspecified) | -17.6% (active) | -10.9 | 5.68
O=C(C[C@@H]1CC[C@H]2[C@@H](COC[C@@H](O)CN2C(=O)c2ccc3c(c2)OCO3)O1)NC1Cc2ccccc2C1 | 1.47% (inactive) | -6.88 | -0.618
Cc1ccc(C(=O)N/C(=C\c2ccc(F)cc2)C(=O)NCCN2CCOCC2)cc1 | 8.39% (inactive) | 9.73 | -0.48
CC(C)NC(=O)/C(C#N)=C\c1ccc(N(C)C)c(Br)c1 | -19.9% (active) | -12.4 | 3.85
CCC(C)(C)NC(=O)/C=C/c1cc(OC)c(OC)c(S(=O)(=O)N2CCc3ccccc32)c1 | 25% (inactive) | 13.4 | -10.2

SMILES | GFP signal change (wild-type ribosome) | OD600 change [%] | RFP signal change [%]
C[C@@H]1CN([C@@H](C)CO)S(=O)(=O)c2ccc(-c3ccncc3)cc2O[C@@H]1CN(C)C(=O)C1CCC1 | -1.91% (inactive) | 0.625 | -1.44
CC1CC2=C(CC1/C=N/NC(N)=S)C(C)(C)CCC2 (stereo unspecified) | -18.2% (active) | 0.8 | -0.09
CCN(CC)CCNC(=O)c1ccc(NC(=O)c2c(F)cccc2Cl)cc1 | 7.17% (inactive) | -3.78 | -0.531
Cc1cccc(NC(=O)CCn2c(=O)oc3ccccc32)c1 | 3.5% (inactive) | 2.74 | -1.45
COc1ccc(CCNC(=O)c2cc3sccc3n2C)cc1OC | -23.3% (active) | -13 | -7.3
CC1CCN(C(=S)c2ccc(-c3ccc(Cl)cc3Cl)o2)CC1 | -16.5% (inactive) | -16.4 | -6.12
C[C@@H]1CN([C@H](C)CO)C(=O)Cc2cc(N(C)C)ccc2O[C@H]1CN(C)C(=O)NC1CCCCC1 | -0.659% (inactive) | 5.18 | -1.29
O=C(C[C@H]1C=C[C@H](NC(=O)CC2CC2)[C@@H](CO)O1)NCc1ccccc1 | -2.86% (inactive) | -1.4 | 0.749
Cc1cc(C)c2cc(CN(Cc3cccs3)Cc3nnnn3CC3CCCO3)c(=O)[nH]c2c1 (stereo unspecified) | -37.2% (active) | -22.2 | -2.73
CCOC(=O)C(C)n1nc(-c2ccccc2)c2ccccc2c1=O (stereo unspecified) | 2% (inactive) | 4.27 | -0.337
COc1cccc(NC(=O)N[C@H]2C=C[C@@H](CC(=O)Nc3ccc(-c4ccccc4)cc3)O[C@@H]2CO)c1 | -12.2% (inactive) | -10.6 | 2.22
Cc1cccc(-c2ccc([C@H]3[C@H](CO)N4CCCCN(S(=O)(=O)c5cn(C)cn5)C[C@@H]34)cc2)c1 | 2.02% (inactive) | 3.81 | 1.54
COCC(=O)Nc1ccc2c(c1)C(=O)N(C)[C@H]1CC[C@@H](CC(=O)NCc3cccc(F)c3)O[C@H]1CO2 | 3.46% (inactive) | 6.34 | 1.53
COc1ccccc1CNC(=O)C[C@@H]1CC[C@@H]2[C@@H](COc3ccc(NC(=O)Nc4ccc(F)c(F)c4)cc3C(=O)N2C)O1 | -9.44% (inactive) | -10.3 | -1.71
CCCOc1ccc(F)cc1-c1cc(C(=O)Nc2ccc(F)c(Cl)c2)[nH]n1 | -11.9% (inactive) | -20.4 | 8.72
COc1ccc(NC(=O)N[C@@H]2CC[C@H](CCn3cc(-c4ccc(OC)cc4)nn3)O[C@@H]2CO)cc1 | -3.5% (inactive) | -6.01 | 3.35
O=C(Nc1ccc(Br)cn1)c1ccc([N+](=O)[O-])o1 | -3.84% (inactive) | -3.66 | -3.37
COCC(=O)N[C@H]1C=C[C@H](CC(=O)N2CCCCC2)O[C@H]1CO | 0.044% (inactive) | 2.08 | 0.319
Oc1ccc(-n2nnnc2SCc2c(F)cccc2Cl)cc1 | -53.5% (inactive) | -72.8 | -14.2
C[C@@H]1CCCCO[C@H](CN(C)C(=O)CCCN(C)C)[C@@H](C)CN([C@@H](C)CO)C(=O)c2cc(NC(=O)c3ccncc3)ccc2O1 | 3.33% (inactive) | 12.1 | -1.91
